High-throughput results as filed in PubChem.
IL1B secr inh: qHTS for Inhibitors of Inflammasome Signaling: IL-1-beta AlphaLISA Primary Screen; THP-1 LPS/ATP IL-1B secretion, AlphaLISA, 16 h; hits give low values; activity change, % at 57.5 µM; 360,000 tested, 4.7% active; AID 743279, 2014; in the data active = activity change below about -50%; inconclusive = mostly about -30% to -49%
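THP-1 cells pretreated 1 hr with compounds (up to 57.5 uM final), then stimulated with LPS (250 ng/mL final) plus ATP (1.25 mM final); secreted IL-1B measured by AlphaLISA after 16 hr, decreased signal indicating inhibition.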
HT1080 IDH1KD tx: qHTS for induction of synthetic lethality in tumor cells producing 2HG: qHTS for the HT-1080-IDH1KD cell line. HT-1080 IDH1 knockdown viability, ATP luminescence, 48 h. Potency, µM (top dose mostly 46.1 µM), for the others: at the top dose activity, negative = toxicity, actives largely listed as cytotoxic. 360,000 tested, 2% active. AID 686971, 2013;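 also: potency is read from the fitted curve at half-maximal effect; 0% = DMSO wells and -100% = cell-free medium wells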
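Using the IDH1-knockdown HT-1080 line run in the same batch and compound series as the NT line, viability after 48 h at 37 °C was determined by CellTiter-Glo luminescence and expressed as % activity.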
TDP1 cell CPT: qHTS for Inhibitors of human tyrosyl-DNA phosphodiesterase 1 (TDP1): qHTS in cells in presence of CPT. 420,000 tested, 12% active. AID 686979, 2013. Potency, µM (doses to about 46.2 µM), inactives show at the top dose activity change, negative = growth inhibition, hits mostly inhibitors. chicken DT40 Tdp1-/-;hTDP1 cells + 20 nM CPT, ATP luminescence, 48 h; also: potency is read from the fitted curve at half-maximal effect; nearly all actives have a fitted effect of over 55% in size
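Chicken DT40 Tdp1-/- cells complemented with human TDP1, 400 cells/well, exposed to compounds plus 20 nM camptothecin for at least 48 h at 37 C; viability read as ATP content by CellTiter-Glo luminescence.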
TDP1 cell noCPT: qHTS for Inhibitors of human tyrosyl-DNA phosphodiesterase 1 (TDP1): qHTS in cells in absence of CPT; DT40 Tdp1-/- hTDP1 cells, no CPT, ATP luminescence, 48 h; Potency, µM (doses to about 46.2 µM), for the others: at the highest dose activity change, negative = growth inhibition, most hits filed as inhibitors; 420,000 tested, 15% active; also: potency is read from the fitted curve at half-maximal effect; nearly all actives have a fitted effect of over 55% in size
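Compound effects on proliferation are scored in DT40 Tdp1-/-;hTDP1 cells in the absence of CPT. ATP levels (CellTiter-Glo luminescence) are recorded after a ≥48 hr, 37 °C incubation.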
HT1080-NT tox: qHTS for induction of synthetic lethality in tumor cells producing 2HG: qHTS for the HT-1080-NT fibrosarcoma cell line | HT-1080-NT fibrosarcoma viability, CellTiter-Glo ATP luminescence, 48 h | Potency, µM (titrated, usually from 46.1 µM), for the others: at the top dose activity, negative = less viability, hits mostly cytotoxic | 360,000 tested, 1.6% active;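 also: NT is the 2HG producing partner of a matched IDH1 knockdown line; potency is read from the fitted curve at half-maximal effect; 0% = DMSO-treated cells and -100% = media-only wells without cells; nearly all actives have a fitted effect of over 55% in size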
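Read-out is CellTiter-Glo luminescence after 10 minutes at room temperature, following 48 hours' compound treatment of HT-1080-NT cells (750 cells/well, RPMI, 5% FBS, 37 degrees C).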
Active calls of the source: *; ? = inconclusive; . = no result given; [ ] = dose if it differs, or a comment. Shown are actives, neighbours in structure and some others; about 19% of the full set was active somewhere. Unless noted, calls follow the shape of the dose curve; as a rule, active = well fitted curve in the direction sought with a large enough effect; inconclusive = small, poorly fitted or top-dose-only effect, or another doubt; inactive = no such curve, though single readings can be large; an effect the other way counts as inactive or inconclusive. Unless noted, % is scaled to controls: 0 for no effect and ±100 for the full control effect.

SMILES | IL1B secr inh | HT1080 IDH1KD tx | TDP1 cell CPT | TDP1 cell noCPT | HT1080-NT tox
C=CCn1c(-c2ccccc2)c[nH]c1=S | -1 | -2% | 26µM* | ? | -3%
CC(Cl)C(=O)N1c2ccccc2CCc2ccccc21 (stereo not given) | -8 | 1% | ? | 13µM* | 2%
CN(c1ccccc1)S(=O)(=O)c1ccc(C(=O)N2CCCC2)cc1 | 29 | 7% | -23% | -29% | 6%
Cc1ccc(C2=NC(c3ccccc3)=Nc3ccc(Cl)cc3N2)cc1 | . | . | ? | 23µM* | .
COc1cccc(C2=NOC(C(=O)Nc3ccccc3SC)C2)c1 (stereo not given) | 5 | -7% | ? | ? | -6%
O=S(=O)(NC1CC1)c1ccc(S(=O)(=O)N2CCCC3(CCCCC3)C2)cc1 | 3 | -5% | 13µM* | ? | 7%
CCCCCCNc1c([N+](=O)[O-])cc(C)cc1[N+](=O)[O-] | -17 | 5% | -16% | -23% | 10%
COc1ccc(N2CC(C(=O)N/N=C/c3cccs3)CC2=O)cc1 (stereo not given) | 2 | 4% | -15% | 7% | 6%
CC(=O)N1CCOc2ccc(S(=O)(=O)N3CC(C)CC(C)C3)cc21 (stereo not given) | 15 | 0% | -17% | 24% | -6%
Clc1ccc2nc(N3CCNCC3)nc(-c3ccccc3)c2c1 | -95* | 20% | 18µM* | 9.2µM* | -10%
O=c1oc(-c2ccccc2)c(-c2ccccc2)c2ccccc12 | -4 | -16% | ? | ? | 0%
N/C(=N\OC(=O)/C=C/c1ccccc1)c1ccccc1 | 5 | 0% | -2% | 1% | 18%
CC(=O)N1N=C(c2ccc3ccccc3c2)OC12CCCC2 | 4 | -2% | 21µM* | ? | 5%
Cc1cc(C)cc(C(=O)NCCc2sc(-c3ccc(F)cc3)nc2C)c1 | . | . | 13µM* | 21µM* | .
CCCCN1C2=NCCCN2c2cc(C)c(C)cc21 | -3 | 3%[9.24 µM] | 18µM* | 23µM* | -11%
COc1ccc(N(CC(=O)NCCc2ccc(OC)c(OC)c2)S(=O)(=O)c2c(C)noc2C)cc1 | 93 | 4% | 3% | 0% | 4%
Cc1cccc(CNC(=O)CCCN2C(=O)CCn3nc(-c4cn(C)c5ccccc45)cc32)c1 | . | . | 23µM* | ? | .
COc1ccc(-c2c(C)nn3c(N4CCOCC4)cc(C)nc23)cc1OC | -13 | 3% | 2% | 1% | -15%
Cc1nn(-c2ccccc2)c2nc(C3CC3)cc(C(=O)NCc3ccccc3Cl)c12 | . | . | ? | 23µM* | .
COc1ccc(CNC(=O)c2cccn2-c2nnc(N3CCCC3)s2)c(OC)c1 | . | . | ? | 16µM* | .
O=C(CCc1ccccc1)Nc1nnc(-c2ccc3c(c2)CCCC3)o1 | -17 | -28% | 18µM* | ? | -22%
CN(Cc1cnn(C)c1)C(=O)c1cc(COc2c(F)cccc2F)on1 | 0 | 2% | 25% | 8% | 7%
CCOC(=O)c1cc([N+](=O)[O-])c([N+](=O)[O-])cc1NC(C)=O | -81* | ? | ? | 0.92µM* | 7.3µM*
CC(C)C[C@H](NC(=O)c1nc[nH]c1C(=O)NCc1ccccc1)C(=O)OCc1ccccc1 | 60 | -12% | ? | ? | -1%
COc1ccc(NC(=O)CNC(=O)c2ccc([N+](=O)[O-])cc2)cc1 | 16 | 6% | 7% | 13% | 6%
COc1ccc(CNS(=O)(=O)c2cc(-c3cc(C)no3)ccc2OC)cc1OC | 4 | 11% | -7% | 7% | 10%
CC(C)(C)C(=O)Nc1cc(-c2cccc(Br)c2)nn1-c1ccccc1 | . | . | ? | 21µM* | .
